In the library only some 4.1% were active in any assay of this set; here they are far more common.
NALP1 yeast inh: NALP1 inflammasome inhibitors in reconstituted yeast, colorimetric, S. cerevisiae, triplicate retest; S. cerevisiae NALP1/ASC/caspase-1 growth, X-gal OD620, 72 h; inhibition, % at 10 µM; 280,000 tested, 0.61% active; AID 2071, 2009; in the data active = inhibition mostly above about 24%, no sharp cut-off; inactive = mostly below about 32%
tim10-1 inh: growth inhibitors of tim10-1 mutant yeast, primary screen, luminescence, uHTS | inhibition, % at 20 µM | S. cerevisiae tim10-1 ts strain growth, BacTiter-Glo, 24 h | 330,000 tested, 2.2% active;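 active = inhibition of at least 40%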;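 note: mutant grown at 25 °C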
tim23-1 inh: growth inhibitors of tim23-1 mutant yeast, primary screen, luminescence, uHTS; S. cerevisiae tim23-1 growth, BacTiter-Glo luminescence, 24 h; inhibition, % at 20 µM; AID 463212, 2010; 330,000 tested, 1.3% active;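 active = growth inhibition of the mutant yeast at or above 50%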;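 note: temperature-sensitive mutant grown at 25 °C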
TIM10 inh: growth inhibitors of isogenic TIM10 control yeast, primary screen, counter-screen for tim10-1 yeast inhibitor project, luminescence, uHTS; 330,000 tested, 1.4% active; S. cerevisiae TIM10 strain growth, BacTiter-Glo luminescence, 24 h; inhibition, % at 10 µM; AID 463195, 2010;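 active = inhibition of 40% or more at the single tested concentration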;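 note: wild-type TIM10 isogenic control strain grown at permissive 25 °C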
NLRP3 yeast inh: NALP3 inflammasome inhibitors in reconstituted yeast, primary screen, luminescence, uHTS; Yeast reconstituted NLRP3/ASC/caspase-1, beta-gal luminescence, 24 h; AID 2825, 2010; 330,000 tested, 0.39% active; inhibition, % at 10 µM;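 active = inhibition of 50% or more; inactive = inhibition below 50%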
TIM10 conf: growth inhibitors of wild-type TIM10 yeast, confirmation, counter-screen for tim10-1 synthetic lethality project, single concentration, luminescence, S. cerevisiae. shares compounds with TIM10 inh. inhibition, % at 10 µM. S. cerevisiae tim10 strain growth, BacTiter-Glo luminescence, 24 h. 4,600 tested, 63% active;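 active = inhibition of yeast growth at or above a set limit in either of two replicates at 10 µM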; note: this counterscreen used the strain with wild-type TIM10
Of the large screens only hits and unclear results are named; the others gave an inactive call (follow-up assays come after a bar, where shown).

Cc1ccc(C(=O)c2oc3ccccc3c2N)cc1	TIM10 inh 47.5 | TIM10 conf inactive
CC1C(=O)N2CCCc3cc(NS(=O)(=O)c4ccccc4)cc1c32 (stereo unspecified)	none (no result: NALP1 yeast inh)
OC(CNCc1ccco1)Cn1c2ccc(Br)cc2c2cc(Br)ccc21 (stereo unspecified)	TIM10 inh 46 | TIM10 conf 65
O=C(Nc1cccc(C2OCCCO2)c1)c1cccs1	TIM10 inh 43.9 | TIM10 conf inactive
CC(C)NC(=S)NC(c1ccccc1)(c1ccccc1)c1ccccc1	TIM10 inh 45 | TIM10 conf 49
Cc1cccc(CSCCNC(=S)Nc2ccccc2)c1	TIM10 inh 48 | TIM10 conf inactive
COc1cc2c(cc1NC(=O)COC(=O)Cn1cnc3ccccc31)oc1ccccc12	TIM10 inh 41 | TIM10 conf inactive
CCCn1c(SC(C)C(=O)N2CCOCC2)nc2ccc(Br)cc2c1=O (stereo unspecified)	none (no result: NALP1 yeast inh)
COc1ccccc1/C=C/C1(C(=O)NC2CCCC2)CC(=O)N1c1ccc(F)cc1 (stereo unspecified)	TIM10 inh 41 | TIM10 conf inactive
C#CCSc1nc(=O)c2cccnc2n1-c1ccc(C)cc1	none
S=C(NCc1ccccc1)N1CCN(c2cccc(Cl)c2)CC1	TIM10 inh 45.6 | TIM10 conf inactive
CC(C)(C)C1CCC(CN2C(Nc3ccccc3)=NC[C@@H]2Cc2ccccc2)CC1 (stereo partly specified)	TIM10 inh 49 (no result: NALP1 yeast inh) | TIM10 conf 53
CC(C)OCCCn1c(-c2ccco2)nc2nc3ccccc3nc21	none
O=C1c2ccccc2C(=O)c2cc(NC(=O)C3CC3)ccc21	TIM10 inh 44.1 | TIM10 conf inactive
CC(NC(=O)C(C)N1CCN(S(=O)(=O)c2ccccc2)CC1)c1ccccc1 (stereo unspecified)	none (no result: NALP1 yeast inh)
O=C(Nc1ccc(Br)cc1F)c1sccc1-n1cccc1	none
Cc1onc(-c2ccccc2Cl)c1C(=O)c1ccccc1	none
Cc1ccc(Cn2ccc(=O)c(OCc3c(Cl)cccc3Cl)c2C)cc1	none
CCCCCCCCCCOC(=O)Cn1c(COc2cccc(C)c2)[n+](C)c2ccccc21	TIM10 inh 51.0 | TIM10 conf 34.3
Cc1[nH]n(S(=O)(=O)Cc2ccccc2)c(=O)c1N=Nc1ccccc1Cl	TIM10 inh 41.4 | TIM10 conf inactive
CCC(c1nnc(SCc2nc3ccccc3s2)n1Cc1ccccc1)N(C)C (stereo unspecified)	TIM10 inh 41 | TIM10 conf inactive
Cc1ccc(C2CC(C(F)(F)F)n3ncc(C(N)=O)c3N2)cc1 (stereo unspecified)	none
Oc1ccc(Cl)cc1CNc1ccc(Br)cn1	TIM10 inh 47 | TIM10 conf inactive
COc1ccccc1Cn1c(/C=C/c2ccccc2)nc2ccccc21	TIM10 inh 42.1 | TIM10 conf inactive
C=CCOC(=O)C1=C(C)NC(=S)NC1/C=C/c1ccccc1 (stereo unspecified)	TIM10 inh 43 | TIM10 conf inactive
O=C(NC1CCCC1)C(c1ccc(F)cc1)N(Cc1ccc(Cl)cc1)C(=O)CCl (stereo unspecified)	TIM10 inh 42 | TIM10 conf 43
CC1CCCN(C(=O)CN(C)S(=O)(=O)c2cccc3nsnc23)C1 (stereo unspecified)	none
CC1=CC(C)(C)NC(=S)N1c1ccc2ccccc2c1	none
Cc1cc(NC(=O)c2ccccc2)sc1C	TIM10 inh 51.9 | TIM10 conf 42.3
Nc1ccc(C(=O)OCc2nc3c(ccc4ccccc43)[nH]2)cc1	TIM10 inh 48 | TIM10 conf inactive
O=C(N/N=C(\CC(=O)c1cccs1)C(F)(F)F)c1ccncc1	none
O=C1NC2(C=Cc3c(ccc4ccccc34)O2)Oc2ccccc21 (stereo unspecified)	TIM10 inh 41 | TIM10 conf inactive
COc1ccc(-c2cc3c(nn2)-c2ccccc2C3=O)cc1	TIM10 inh 42 | TIM10 conf 45
CCN(CC)C(=O)CSc1nc2cc3c(cc2c(=O)n1Cc1ccc(OC)cc1)OCO3	none
N#C/C(=C\c1cccc(O)c1)c1nc2ccccc2o1	none
O=S(=O)(c1cccc(-c2nnc(SCc3nc4ccccc4s3)o2)c1)N1CCOCC1	TIM10 inh 43.3 | TIM10 conf inactive
Cn1c2c(c(=O)n(C)c1=O)C(c1ccc(Cl)cc1)C(C#N)=C(N)O2 (stereo unspecified)	none
CCOc1ccc(NC(=O)c2ccccc2OCC(=O)c2ccccc2)cc1	TIM10 inh 45 | TIM10 conf inactive
CCOC(=O)C1=C(C)NC(=S)N(C(C)=O)C1c1ccc(OC)c(OC)c1 (stereo unspecified)	none
C=CCn1c(C(C)NC(=O)COC)nc2ccccc21 (stereo unspecified)	TIM10 inh 97 (no result: NALP1 yeast inh) | TIM10 conf inactive
Cc1nc(S/C(C(=O)O)=C2/C(=O)Nc3ccccc32)n[nH]1	TIM10 inh 41 (no result: NALP1 yeast inh) | TIM10 conf 38
COCc1[nH]nc2c1C(c1sccc1C)C(C#N)=C(N)O2 (stereo unspecified)	TIM10 inh 52.5 | TIM10 conf 28.1
CC(=O)Oc1ccc(C(=O)Nc2cccnc2)cc1	none
CN(CC(=O)Nc1cccc(Cl)c1)S(=O)(=O)c1ccc2c(c1)n(C)c(=O)c(=O)n2C	none
COc1cc(OC)cc(C(=O)NCc2nc(-c3ccccc3)no2)c1	TIM10 inh 91 | TIM10 conf inactive
CSc1ccc(C2NN=C(c3ccccc3)S2)cc1 (stereo unspecified)	none (no result: NALP1 yeast inh)
CCN(CC)S(=O)(=O)c1ccc(N/N=C/c2ccc(OC)c(OC)c2OC)nc1	none
O=C(/C=C/c1ccc(F)cc1)NCCC1=CCCCC1	none
COc1cc(NC(=O)c2cccs2)cc(OC)c1	NALP1 yeast inh 65.2, TIM10 inh 69.8 | TIM10 conf 55.8
Cc1cccc(N2CCN(C(c3ccccc3)c3nnnn3C(C)(C)C)CC2)c1C (stereo unspecified)	TIM10 inh 41 | TIM10 conf inactive
Cc1cccnc1NC(=O)C1COc2ccccc2O1 (stereo unspecified)	none
O=C(N=C1SCC(=O)N1c1ccccc1Cl)c1ccco1	none
CCOc1ccc(NC(=S)NC(C)c2cccs2)cc1 (stereo unspecified)	none
Cc1ccc(-n2nnnc2SCC(=O)N2CC(=O)Nc3ccccc32)cc1	none
Cc1cc(-c2csc(NC(=O)c3ccc(C#N)cc3)n2)c(C)n1Cc1ccccc1	none
CCC1Oc2ccccc2N(CC(=O)NCCCN2CCN(c3ccc(OC)cc3)CC2)C1=O (stereo unspecified)	none
CC(C)(C)CN1CCNC(=O)C1CC(=O)N1CCN(c2ccccc2)CC1 (stereo unspecified)	none
Cc1nc(CSc2nnc3scc(-c4ccc(Cl)cc4)n23)cs1	none
